Drawing on PubChem BioAssay (NCI), this text covers growth for 14 compounds.

Common to all, as to assay: NCI-60 one-dose screen, 48 h (100 = growth as untreated, 0 = no growth, -100 = all killed)
Settings in all cases: 10 µM unless noted

Assay [1] concerns DU-145 prostate.
Assay [2] has as its system K-562 leukemia.
Assay [3] deals with MALME-3M melanoma.
Assay [4] has as its system MDA-MB-231 breast.
Assay [5] relates to RXF 393 renal.
In assay [6] the test system is SF-268 CNS.
Assay [7] concerns SF-295 CNS.
Assay [8] has as its system SF-539 CNS.
Assay [9] has as its system UACC-257 melanoma.
In assay [10] the test system is M14 melanoma.

About 83,000 compounds went through this panel and 20% of them were active in at least one assay; those are over-represented in the sample as a whole.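 The endpoint reported here, percent growth, reads 100 for growth as untreated, 0 for no net growth and -100 for all cells dead.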 Values without a mark were called inactive. Activity calls are given as the source filed them. How the source made its calls: active means growth percent below 10; inactive means the rest.

As to `CCCCCCCCCCCCCCCCCCNC(=O)[C@H]1CSC(c2cccs2)N1` (stereo partly drawn), the growth in [1] is 53.3%; in assay [2], -27.7% (active); in assay [3], -78.4% (active); in assay [4], -93.5% (active); in assay [5] it was -90.9% (active); in assay [6], -65.7% (active). Moreover, the growth in assay [7] is 66.5%; in [8] it was -49.6% (active); in [9], -17.7% (active); in [10], -84.8% (active).

Take `O=S(=O)(NCCCNc1nccc(-n2ccc3cccnc32)n1)c1cccc(C(F)(F)F)c1`: the growth was 101% in assay [1]; 100% in assay [2]; 112% in [3]; 106% in assay [4]; 103% in assay [5]; 95.5% in assay [6]. Further, the growth in [7] is 112%; in assay [8] it was 109%; in assay [9], 108%; in [10], 107%.

As to `O=C(/C=C\c1cccc([N+](=O)[O-])c1)/C=C/c1cccc([N+](=O)[O-])c1`, the growth is 93.1% in assay [1]; 70.5% in assay [2]; 110% in assay [3]; 90.1% in assay [4]; 79.6% in assay [5]; 78.5% in [6]. For the same compound, the growth in assay [7] was 100%; in assay [8], 101%; in assay [9], 90.2%.

For `Cc1cc(C2(c3cc(C)c(O)cc3C)OS(=O)(=O)c3ccccc32)c(C)cc1O`, the growth in assay [1] was 119%; in assay [2], 102%; in assay [3], 122%; in assay [4], 100%; in [5], 114%; in assay [6], 103%. In addition, the growth in assay [7] was 107%; in assay [8] it was 105%; in [9] it was 87.7%; in [10] it was 108%.

In the case of `COc1ccc(C2NN=C3c4ccccc4CCC32)cc1` (stereo not drawn), the growth in [1] is 98.8%; in assay [2], 10.2%; in [3] it was 25.4%; in assay [4] it was 58.5%; in [5] it was 47%; in assay [6] it was 69.3%. Also, the growth was 40.2% in assay [7], 58% in assay [8] and 60.1% in assay [9].

In the case of `CCCCCc1cc[n+](CC(=O)c2ccc([N+](=O)[O-])cc2)cc1`, the growth in [1] was 79.2%; in assay [2], 34.7%; in assay [3], 85.2%; in assay [4] it was 70%; in assay [5] it was 97.6%; in assay [6], 87.3%. The growth in [7] was 95.2%; in assay [8] it was 96.9%; in [9], 35.6%.

Consider `O=C1/C(=C/c2ccc(Cl)cc2)CN(C(=O)CCN2CCC(=NO)CC2)C/C1=C\c1ccc(Cl)cc1`, for which the growth is -89.2% (active) in assay [1]; -13.9% (active) in assay [2]; -49.5% (active) in assay [3]; -83.1% (active) in assay [4]; -91.3% (active) in [5]; -60.1% (active) in [6]. For the same compound, the growth in assay [7] was -76.3% (active); in [8] it was -84.5% (active); in [9], -76.7% (active); in assay [10], -45.2% (active).

Turning to `COC1=C(OC)C(=O)C(CCCCCCCCCC[P+](c2ccccc2)(c2ccccc2)c2ccccc2)=C(C)C1=O`, the growth in assay [1] is 6.01% (active); in assay [2], -48.9% (active); in assay [3] it was -86.3% (active); in assay [4] it was -39.6% (active); in assay [5], -56.7% (active); in [6], -61.6% (active). Further, the growth is -52.6% (active) in assay [7], -25.1% (active) in [8] and -61.2% (active) in assay [9].

Take `OCCCCCCNc1ncnc2cc(Cl)ccc12`: the growth in assay [1] is 104%; in assay [2], 84.6%; in [3] it was 100%; in assay [4], 99.7%; in assay [5], 116%; in assay [6], 97.2%. The growth in assay [7] is 99%; in assay [8] it was 92.8%; in [9], 90.7%; in assay [10], 96.3%.

On to `COc1cc(/C=C/C(=O)c2c(C)nc3ccccc3c2C)ccc1OCCCCOc1cc2c(cc1OC)C(=O)N1CCC[C@H]1C=N2`, for which the growth in assay [1] was -100% (active); in [2], -55.5% (active); in [3], -81.3% (active); in assay [4], -65.9% (active); in assay [5] it was -92.6% (active); in assay [6], -35.6% (active). The growth in assay [7] is -48.9% (active); in assay [8], -90.6% (active); in assay [9] it was -88% (active).

For `Cc1nn(-c2ccc(Cl)cc2)c2ncnc(N/N=C/c3cccc([N+](=O)[O-])c3)c12`, the growth is 68.7% in assay [1]; 17.4% in [2]; 97.2% in [3]; 102% in [4]; 110% in assay [5]; 58% in assay [6]. The growth is 101% in assay [7], 106% in assay [8] and 103% in assay [9].

Turning to `S=C(S)NCCc1c[nH]c2ccccc12`, the growth in assay [1] is 107%; in assay [2], 93.3%; in assay [3] it was 99.1%; in assay [4] it was 91.1%; in [5] it was 106%; in [6], 89.7%. In addition, the growth was 95.7% in [7], 101% in [8], 104% in assay [9] and 95.2% in assay [10].

Turning to `Nc1cccc(Cl)c1N`, the growth in [1] was 117%; in assay [2], 102%; in assay [3], 116%; in [4] it was 99.3%; in assay [5], 121%; in [6], 104%. Further, the growth in assay [7] was 118%; in assay [8], 90.4%; in assay [9], 113%; in assay [10], 104%.

As for `COc1cc2c(cc1OCCCN1CCN(CCCn3c4ccccc4c4ccccc43)CC1)N=C[C@@H]1CCCN1C2=O`, the growth is -85.9% (active) in assay [1]; -50.1% (active) in [2]; -82.5% (active) in assay [3]; -69.3% (active) in [4]; -78.3% (active) in [5]; -87.8% (active) in [6]. The growth in assay [7] was -92.3% (active); in assay [8], -91.3% (active); in [9] it was -70.3% (active).
